The record followed here is PubChem BioAssay AID489043 (National Center for Advancing Translational Sciences (NCATS), 2010).

SMILES strings stand for the structures. Inconclusive results are not listed. Activity calls are given as the source filed them. Calls follow the shape of the dose curve; as a rule, active = well fitted activation curve with a large enough effect; inconclusive = small, poorly fitted or top-dose-only effect; inactive = flat fitted curve, though single readings scatter.
Potency is read from the fitted curve at half-maximal effect.

The experiment deals with Relaxin receptor 2 (Homo sapiens) (UniProt Q8WXD0). Kind of experiment: qHTS Assay for Agonists of the Relaxin Receptor RXFP1: RXFP2 Hit Validation. Also: nearly all actives have a fitted effect of over 65% in size. The following applies: HEK293 RXFP2 cAMP TR-FRET, 30 min; series mostly up to 115 µM; activation: at the top concentration. The text has this: NIH Chemical Genomics Center [NCGC] NIH Molecular Libraries Probe Production Centers Network [MLPCN] MLPCN Grant: R03 MH085705-01A1 Assay Submitter (PI): Alexander Agoulnik NCGC Assay Overview: The relaxin hormone is involved in the variety of biological functions in normal tissues and diseases. The role of relaxin is well-established in female reproduction and parturition, mammary gland and endometrial development, maintenance of myometrial quiescence during pregnancy. Relaxin signaling through its G protein-coupled receptor (GPCR) RXFP1 results in ECM remodeling through regulation of collagen deposition, cell invasiveness, proliferation and overall tissue homeostasis. […] Recombinant human relaxin (rhRlx) is currently being tested in clinical trials as a protective agent in congestive heart failure, in treating severe preeclampsia, and as an anti-fibrotic agent in systemic sclerosis. Upon relaxin binding RXFP1 activation leads to the activation of adenylate cyclase (AC) via Gs. cAMP will activate PKA, which phosphorylates many signaling proteins. Thus, detection of cAMP increase is an easy and reliable indication of relaxin receptor activation. To screen for agonists of the relaxin receptor, a HEK293T cell line stably transfected with RXFP1 was used. RXFP1 activation was assayed by changes in cAMP levels as detected with a time-resolved fluorescence energy transfer (TR-FRET) cAMP detection kit. This assay measures activation of a cell expressing RXFP2, another GPCR targeted by relaxin, to determine the selectivity of compounds for RXFP1.
Chain of Relaxin receptor 2 (Homo sapiens) (Q8WXD0 whole entry, looked up): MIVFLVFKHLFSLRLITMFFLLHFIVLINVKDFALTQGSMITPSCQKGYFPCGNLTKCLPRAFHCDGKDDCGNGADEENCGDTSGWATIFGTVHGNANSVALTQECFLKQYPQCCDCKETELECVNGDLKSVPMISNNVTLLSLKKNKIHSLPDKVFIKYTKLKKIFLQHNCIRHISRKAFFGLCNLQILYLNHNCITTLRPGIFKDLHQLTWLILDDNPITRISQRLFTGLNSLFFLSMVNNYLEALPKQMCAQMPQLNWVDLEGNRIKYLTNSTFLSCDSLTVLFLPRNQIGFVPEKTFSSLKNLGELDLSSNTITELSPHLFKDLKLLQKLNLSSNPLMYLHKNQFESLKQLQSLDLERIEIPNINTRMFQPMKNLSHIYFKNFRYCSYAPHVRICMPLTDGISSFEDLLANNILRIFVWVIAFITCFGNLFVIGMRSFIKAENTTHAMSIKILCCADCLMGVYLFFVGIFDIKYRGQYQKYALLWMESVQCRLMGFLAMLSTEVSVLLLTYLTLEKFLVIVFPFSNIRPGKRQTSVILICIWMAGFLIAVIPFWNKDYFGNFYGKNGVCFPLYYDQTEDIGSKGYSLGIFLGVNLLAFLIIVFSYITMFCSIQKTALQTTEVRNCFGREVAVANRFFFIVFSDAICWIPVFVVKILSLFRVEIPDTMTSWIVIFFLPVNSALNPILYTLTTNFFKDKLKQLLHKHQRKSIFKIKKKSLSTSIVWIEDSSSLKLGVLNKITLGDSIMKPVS
NCGC Assay Protocol Summary: This is a cell-based assay for cAMP second messenger response to screen for agonists of the RXFP2 receptor. The assay was conducted in the presence of a PDE4 inhibitor (Ro 20174). The cells were lysed and the cAMP levels were measured with a TR-FRET cAMP kit. Presence of cAMP in the cell lysate disrupts binding between the cryptate-labeled anti-cAMP and d2-labeled cAMP pair, leading to a decrease in the TR-FRET signal. Data were normalized to the controls for basal activity (buffer only) and 100% activity (29 nM porcine relaxin). The EC50 values were determined from concentration-response data modeled with the standard Hill equation 1536-well assay protocol for the HEK293 RXFP2 cAMP assay: (1) Add 3 ul HEK293 RXFP2 cell culture. 2000 cells/well in DMEM/F12, 10% FBS, 1x Pen/Strep (dispensed offline with MultiDrop Combi). (2) Incubate 16-24 hr at 37C, 5% CO2. (3) Add 1 ul 400uM Ro20174 in DPBS, 0.05% BSA, 0.005% Tween 20. (3) Add 23 nl compounds in DMSO solution. Final concentration was 0.5 - 58 uM. (4) Incubate 30 min at 37C, 5% CO2. (5) Add 1 ul cAMP-d2 in lysis buffer (HTRF cAMP HiRange kit, CisBio). (6) Add 1 ul anti-cAMP antibody-cryptate in lysis buffer (HTRF cAMP HiRange kit, CisBio). (7) Incubate 30 min at room temperature. […] Keywords: relaxin, RXFP1, RXFP2, G-protein coupled receptor, cAMP, agonist, high throughput screening, MLSMR, MLSCN, NIH Roadmap, qHTS and NCGC
(In general: qHTS replaces the single test concentration by a dilution series.)
In the case of `CCc1cc2cc3c(cc2nc1SCC(=O)Nc1nccs1)OCO3`, the Potency is 21.8 µM (active).
Same read-out and setting: the same measure for `COC(=O)Cn1cnc2c(C#N)c3n(c2c1=O)CCCC3`: 30.9 µM (active); for `Cn1c2ccccc2c2nnc(SCC(=O)Nc3cccc(C(=O)O)c3)nc21`: 30.9 µM (active).
Turning to `CC1CCN(S(=O)(=O)c2ccc3nc(N4CCN(c5ccccc5)CC4)ccc3c2)CC1`, the Potency was 15.4 µM (active).
On the same count and under the same terms, the same measure for `O=C(O)CSc1ccnc2cc(Cl)ccc12`: 21.8 µM (active).
As for `C=CCNc1ncnc2c1ncn2C1OC(CO)C(O)C1O` (stereo not given), the “activation” value is -17.7% (inactive).
`NC(=S)c1cc2ccc(O)cc2oc1=O`: the Potency was 4.88 µM (active).
Consider `O=C(O)c1ccc(CN2C(=O)c3ccc(C(=O)O)cc3C2=O)cc1`, for which the “activation” value was 5.29% (inactive).
Same read-out and setting: the same measure for `O=C(Nc1ccc(Cl)cc1)Nc1ccccc1Sc1ncc([N+](=O)[O-])s1`: 9.11% (inactive); for `O=C(O)c1ccc(N=C2NC(=O)C(CO)(CO)S2)cc1`: 2.73% [at 44.7 µM] (inactive).
Take `C=CCNC(=O)NC(=O)COC(=O)c1nc2nccc(C)n2n1`: the Potency is 34.6 µM (active).
On to `N#C/C(=C/c1ccc(OCc2ccccc2)cc1)C(=O)NC1CCCCC1`, for which the “activation” value was 12.7% [at 44.7 µM] (inactive).
For `Cn1c(N)c(C(=O)CSc2nn(-c3ccc(F)cc3)c(=S)s2)c(=O)n(C)c1=O`, the Potency was 21.8 µM (active).
On to `CN1CCN(C(=O)CCc2nnc3ccc(N4CCC5(CC4)OCCO5)nn23)CC1`, for which the “activation” value was 25.3% (inactive).
Regarding `C=CCSc1nc2c(c(=O)[nH]1)C(C(C)C)C(C#N)=C(N)O2` (stereo not given), the Potency is 43.6 µM (active).
For `CC(C)c1ccccc1NC(=O)c1ccccc1NC(=O)C1CCCCC1`, the “activation” value was 3.66% [at 125 µM] (inactive).
As to `Cc1cccc(NC(=O)c2ccccc2NC(=O)C2CCCCC2)c1C`, the “activation” value was 4.02% [at 125 µM] (inactive).
Still for that read-out and setting: then `COc1ccc(Nc2ncc(C#N)c(N)n2)c(OC)c1`, with 2.09% (inactive).
As for `CCN(CC)S(=O)(=O)c1cccc(N=Nc2c(O)c3ccccc3oc2=O)c1`, the Potency was 34.6 µM (active).
Consider `COc1ccc(NC(=O)CSc2nc(-c3ccc(C)cc3)cc(C(F)(F)F)c2C#N)cc1`, for which the “activation” value is 27% [at 44.7 µM] (inactive).
Consider `Cn1c(=O)c2c(ncn2CC(=O)NC2CCCCC2)n(C)c1=O`, for which the Potency is 48.9 µM (active).
In the case of `Cc1cccc(C(=O)Nc2ccccc2C(=O)NCc2ccco2)c1`, the “activation” value was 13% [at 125 µM] (inactive).
In the case of `COc1ccc(CN2C(=O)c3cccnc3C2=O)cc1S(=O)(=O)NC1CCCCC1C` (stereo not given), the Potency was 15.5 µM (active).
Still for that read-out and setting: the same measure for `O=C(Nc1ccccc1C(=O)Nc1ccccc1C(=O)NCc1ccco1)c1ccco1`: “inactive”.
Still for that read-out and setting: the same measure for `Cc1cc(C)n2nc(C(=O)Nc3ccc4c(c3)OCCO4)nc2n1`: 6.9 µM (active).
Still for that read-out and setting: then `CCc1ccc(-c2nc3ccc(Br)cc3c(C(=O)O)c2C)s1`, with 4.35 µM (active).
Take `Cc1ccccc1NC(=O)c1ccccc1NC(=O)c1ccco1`: the “activation” value is -2.61% [at 125 µM] (inactive).
As to `Cc1cccc2cc(C#N)c(SCC(=O)NCc3cccs3)nc12`, the Potency is 19.4 µM (active).
Turning to `CC(C)Oc1ccc(S(=O)(=O)N2CCOCC2)cc1NC(=O)c1cc([N+](=O)[O-])ccc1N1CCOCC1`, the Potency was 29.8 µM (active).
As for `Cc1ccnc(NS(=O)(=O)c2ccc(N3C(=O)c4ccccc4C3=O)cc2)n1`, the Potency is 18.8 µM (active).
On the same count and under the same terms, the same measure for `O=C(Oc1ccccc1)Oc1ccc2c(c1)oc(=O)c1ccccc12`: 19.4 µM (active).
Consider `O=C(Nc1ccccc1C(=O)NC1CCCCC1)c1ccco1`, for which the “activation” value is 15.2% [at 125 µM] (inactive).
The same measure, in the same setting: the same measure for `Cc1cc(C)c(C(=O)CSc2n[nH]c(=O)n2C2CC2)cc1C`: -0.257% (inactive).
As to `Cc1ccccc1OCC(=O)Nc1sc(C(=O)Nc2cccc(C)c2C)c(C)c1C#N`, the Potency is 6.9 µM (active).
Consider `COc1cc(-c2nnc(SCC(=O)N(C)C3CCS(=O)(=O)C3)o2)cc(OC)c1OC` (stereo not given), for which the “activation” value is 4.39% [at 44.7 µM] (inactive).
Turning to `O=C(Nc1ccccc1C(=O)N1CCN(c2ccccc2)CC1)c1ccco1`, the “activation” value is -2.96% [at 125 µM] (inactive).
`CCNc1nc(NCC)nc(N(C)/N=C/c2ccco2)n1`: the “activation” value was 7.92% (inactive).
On the same count and under the same terms, then `CC(=O)Nc1c2c3c(cccc3n(C)c1=O)C(=O)c1ccccc1-2`, with 20.1% [at 44.7 µM] (inactive).
As for `Brc1ccc2ncnc(NCc3cccnc3)c2c1`, the Potency is 43.6 µM (active).
The same measure, in the same setting: the same measure for `CCOC(=O)N1CCN(S(=O)(=O)c2c(C)nc3scc(C)n3c2=O)CC1`: 30.9 µM (active).
